± gives the standard deviation.

One assay relates to MILI (PIWIL2) piRISC loaded with L1MC piRNA (26 nt). The assay is described as follows: pre-steady-state target cleavage rate (min^-1); guide: L1MC piRNA 5'p-UAACUAAAUACUAUGCAAGCUGUAGG; MIWI and MILI are mouse PIWI proteins and EfPiwi is from a freshwater sponge; tags in brackets are library labels; higher = faster piRNA-guided slicing of the target. The conditions noted are these: auxiliary factor: 500 nM mouse GTSF1. The method in brief: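 The pre-steady-state cleavage rate was obtained by Cleave-'n-Seq with a burst-and-steady-state fit. A transcribed, DNA-blocked target RNA library (0.1 nM) was mixed with 1 nM active affinity-purified piRISC carrying one synthetic guide, with or without 500 nM GTSF1 partner protein, in HEPES–potassium acetate buffer at 33 °C for 0–8 or 0–960 min. Uncleaved targets were sequenced and normalised to depth and to weakly complementary targets, with three trials pooled and k3 capped at 0.0001 min^-1.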
For UCCUGGAUCAGCUUGCAUAGUACUUUAGUUA, the “pre-steady-state target cleavage rate” value amounted to 0.14 ± 0.016.
Same read-out and setting: next, UCCUGGUAGUGCUUGCAUAGUAUUUAGUUA: 0.184 ± 0.018; UCCUCCUACAGCUUGGUUAGUAUUUAGUAA: 0.204 ± 0.022; UCCUGGUACAGCGUUGCAUAGUAUUUAGUUA: 0.196 ± 0.027.
Same read-out and setting: next, UCCUGGAUGAGGCUUGCAUAGUAUUUAGUUA: 0.186 ± 0.018; UCCUGCUAGAGCUUGCUUAGUAUUUAGUUA: 0.162 ± 0.01; UCCUGCUACUGCUUGCAUAGUAUUUUGUUA: 0.138 ± 0.024.
Same read-out and setting: next, UCCUCCUACAGCUUGGAUAGUAUUUAGUAA: 0.208 ± 0.02; UCCUGGAACAGCUUGCAUAGUAUUUGAGUUA: 0.209 ± 0.035.
Turning to UCCUGGAACAGCUUGCAUCGUAUUUAGUUA, the “pre-steady-state target cleavage rate” value stood at 0.0882 ± 0.013.
Turning to UCCUGGAACAGCUUGCAUAGUAUUUACUUA, the “pre-steady-state target cleavage rate” value was 0.0894 ± 0.017.
Same read-out and setting: next, UCCUGGAUGAGCUUGCAUUGUAUUAAGUUA: 0.0879 ± 0.017; UCCUGGUACAGCUUGCAAACUAUUUAGUUA: 0.0345 ± 0.007.
Same read-out and setting: next, UCCUGGAUGUGCAUGCAUAGUAUUUAGUUA: 0.116 ± 0.011.
In the case of UCCUGGAACAGCUUUGCAUAGUAUUUAGUUA, the “pre-steady-state target cleavage rate” value came out at 0.248 ± 0.016.
For the sequence UCCUCCUUGUGCUUGCAUAGUAUUUAGUAA, the “pre-steady-state target cleavage rate” value turned out to be 0.147 ± 0.021.
On the same count and under the same terms, next, UCCUCCUACAGCAUGCAUAGUAUUUACUUA: 0.16 ± 0.022.
On the same count and under the same terms, next, UCCUGCUACAGCUGGCAUAGUAUUUAGUUA: 0.293 ± 0.019; UCCUGGAUGAGCUAGCAUUGUAUUUAGUUA: 0.0518 ± 0.0092; UCCUCCUACAGCGUUGCAUAGUAUUUAGUUA: 0.296 ± 0.021.
The same measure, in the same setting: next, UCCUGGUACAGCUUGGAUAGUAAUUAGUUA: 0.226 ± 0.057.
With UCCUGCUACAGCUUGCAUAGUAUAAAGUUA, the “pre-steady-state target cleavage rate” value came to 0.198 ± 0.025.
Same read-out and setting: next, UCCUGCUACAGCUUUGCAUAGUAUUUAGUUA: 0.263 ± 0.02; UCCUCCUACAGGUUGCAUUGUAUUUAGUUA: 0.152 ± 0.012; UCCUGGAACAGGUUGCAUACUAUUUAGUUA: 0.0491 ± 0.0087.
Take UCCUGGUACAGCUAGCAUAGUAUUUAGUAA: the “pre-steady-state target cleavage rate” value is 0.201 ± 0.022.
In the case of UCCUCCAACAGCUUGCAUAGUUUUUAGUUA, the “pre-steady-state target cleavage rate” value came to 0.0522 ± 0.0087.
The same measure, in the same setting: next, UCCUGGAACAGCUUCCUUAGUAUUUAGUUA: 0.214 ± 0.018; “UCCUGGAUGUGCUUGCAUAGUAUUUAGUUG [g2:g20:cont:t1G]”: 0.179 ± 0.022.
Same read-out and setting: next, UCCUGGAACAGCGUGCAUAGUAUUUAGUUA: 0.282 ± 0.017; UCCUGGAUGAGGUUGCAUAGUAAUUAGUUA: 0.117 ± 0.032.
In the case of UCCUCCUUCAGCUUGCUUAGUAUUUAGUUA, the “pre-steady-state target cleavage rate” value was determined as 0.286 ± 0.015.
Still for that read-out and setting: next, UCCUGGUUCAGCUUGCAUAGUAUUUAGUAA: 0.144 ± 0.028.
Still for that read-out and setting: next, UCCUGGUACCAGCUUGCAUAGUAUUUAGUUA: 0.276 ± 0.043; UCCUGGAACAGCUUCCAAAGUAUUUAGUUA: 0.137 ± 0.015; UCCUGCUACAGCUUGCAUAGUAUUUAAGUUA: 0.365 ± 0.043.
Consider UCCUGGAACAGCUUGCAAGUAUUUAGUUA, for which the “pre-steady-state target cleavage rate” value turned out to be 0.141 ± 0.013.
Regarding UCCUGGAUGUCGUCUGCAUAGUAUUUAGUUA, the “pre-steady-state target cleavage rate” value came to 0.106 ± 0.015.
In the case of UCCUCCUUCAGCUAGCAUAGUAUUUAGUUA, the “pre-steady-state target cleavage rate” value came out at 0.228 ± 0.017.

Staying with this assay, now noted: auxiliary factor: none (no GTSF1).
Turning to UCCUGGAUCAGCUUGCAUAGUACUUUAGUUA, the “pre-steady-state target cleavage rate” value was determined as 0.00672 ± 0.0027.
Regarding UCCUGGUAGUGCUUGCAUAGUAUUUAGUUA, the “pre-steady-state target cleavage rate” value turned out to be 0.00947 ± 0.0025.
The same measure, in the same setting: next, UCCUCCUACAGCUUGGUUAGUAUUUAGUAA: 0.00554 ± 0.0017.
The same measure, in the same setting: next, UCCUGGUACAGCGUUGCAUAGUAUUUAGUUA: 0.0109 ± 0.0053; UCCUGGAUGAGGCUUGCAUAGUAUUUAGUUA: 0.0125 ± 0.0036; UCCUGCUAGAGCUUGCUUAGUAUUUAGUUA: 0.00643 ± 0.002.
For the sequence UCCUGCUACUGCUUGCAUAGUAUUUUGUUA, the “pre-steady-state target cleavage rate” value is 0.00318 ± 0.0029.
For the sequence UCCUCCUACAGCUUGGAUAGUAUUUAGUAA, the “pre-steady-state target cleavage rate” value worked out at 0.00459 ± 0.0023.
Same read-out and setting: next, UCCUGGAACAGCUUGCAUAGUAUUUGAGUUA: 0.00299 ± 0.003.
On to UCCUGGAACAGCUUGCAUCGUAUUUAGUUA, for which the “pre-steady-state target cleavage rate” value was determined as 0.00682 ± 0.0024.
Still for that read-out and setting: next, UCCUGGAACAGCUUGCAUAGUAUUUACUUA: 0.003 ± 0.0029; UCCUGGAUGAGCUUGCAUUGUAUUAAGUUA: 0.00381 ± 0.0027.
On the same count and under the same terms, next, UCCUGGUACAGCUUGCAAACUAUUUAGUUA: 0.00378 ± 0.0028; UCCUGGAUGUGCAUGCAUAGUAUUUAGUUA: 0.0095 ± 0.0025.
The same measure, in the same setting: next, UCCUGGAACAGCUUUGCAUAGUAUUUAGUUA: 0.00711 ± 0.0027; UCCUCCUUGUGCUUGCAUAGUAUUUAGUAA: 0.0033 ± 0.0024; UCCUCCUACAGCAUGCAUAGUAUUUACUUA: 0.00307 ± 0.0026.
As for UCCUGCUACAGCUGGCAUAGUAUUUAGUUA, the “pre-steady-state target cleavage rate” value was found to be 0.00759 ± 0.0024.
The same measure, in the same setting: next, UCCUGGAUGAGCUAGCAUUGUAUUUAGUUA: 0.00446 ± 0.0025; UCCUCCUACAGCGUUGCAUAGUAUUUAGUUA: 0.0063 ± 0.0021.
On to UCCUGGUACAGCUUGGAUAGUAAUUAGUUA, for which the “pre-steady-state target cleavage rate” value was 0.00415 ± 0.0029.
Same read-out and setting: next, UCCUGCUACAGCUUGCAUAGUAUAAAGUUA: 0.00349 ± 0.0022; UCCUGCUACAGCUUUGCAUAGUAUUUAGUUA: 0.00559 ± 0.0027; UCCUCCUACAGGUUGCAUUGUAUUUAGUUA: 0.00725 ± 0.0019.
Turning to UCCUGGAACAGGUUGCAUACUAUUUAGUUA, the “pre-steady-state target cleavage rate” value turned out to be 0.00363 ± 0.002.
For UCCUGGUACAGCUAGCAUAGUAUUUAGUAA, the “pre-steady-state target cleavage rate” value came to 0.00371 ± 0.0023.
The same measure, in the same setting: next, UCCUCCAACAGCUUGCAUAGUUUUUAGUUA: 0.00502 ± 0.0021; UCCUGGAACAGCUUCCUUAGUAUUUAGUUA: 0.00562 ± 0.002.
Same read-out and setting: next, “UCCUGGAUGUGCUUGCAUAGUAUUUAGUUG [g2:g20:cont:t1G]”: 0.00877 ± 0.0027; UCCUGGAACAGCGUGCAUAGUAUUUAGUUA: 0.00797 ± 0.0029.
With UCCUGGAUGAGGUUGCAUAGUAAUUAGUUA, the “pre-steady-state target cleavage rate” value worked out at 0.00411 ± 0.0022.
Same read-out and setting: next, UCCUCCUUCAGCUUGCUUAGUAUUUAGUUA: 0.00762 ± 0.002; UCCUGGUUCAGCUUGCAUAGUAUUUAGUAA: 0.00573 ± 0.0029; UCCUGGUACCAGCUUGCAUAGUAUUUAGUUA: 0.00866 ± 0.0047.
In the case of UCCUGGAACAGCUUCCAAAGUAUUUAGUUA, the “pre-steady-state target cleavage rate” value stood at 0.00525 ± 0.0018.
On the same count and under the same terms, next, UCCUGCUACAGCUUGCAUAGUAUUUAAGUUA: 0.00882 ± 0.0027; UCCUGGAACAGCUUGCAAGUAUUUAGUUA: 0.00614 ± 0.0021; UCCUGGAUGUCGUCUGCAUAGUAUUUAGUUA: 0.00397 ± 0.0027.
The same measure, in the same setting: next, UCCUCCUUCAGCUAGCAUAGUAUUUAGUUA: 0.00519 ± 0.0022.

The values are drawn from the supplement of paper PMC10338343.
